Reference: PubChem BioAssay AID1159580 (chemical genetic matrix, 2015)
“And” between values parts separate entries of the source, which are not always exact repeats. Equal values may be shown once. Hit rate of the full screen: of about 5,500 compounds, about 2,000 (36%) were called active. Roughly 18% stayed inconclusive and do not appear here. Cut-off read from the data, not from the text of the source: active = normalized growth mostly below about 0.91 (no sharp cut-off); inconclusive = no clear call, values can overlap the other calls; inactive = mostly above about 0.92. Some of the results follow.

Experiment: chemical genetic growth profiling, strain panel (AID 1159580);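 note: tested at 20 µM; growth read once vehicle control cultures reached saturation at 30 °C; 1 = growth at the plate median or of vehicle wells; lower values mean less growth of the strain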
Conditions: growth OD
[1] = S. cerevisiae deletion strains, locus YAR019C, strain CDC15, active compounds read low
[2] = S. cerevisiae deletion strains, locus YBL105C, strain PKC1, active compounds read low
[3] = S. cerevisiae deletion strains, locus YBR135W, strain CKS1, active compounds read low
[4] = S. cerevisiae deletion strains, locus YBR136W, strain MEC1, active compounds read low
[5] = S. cerevisiae deletion strains, locus YBR160W, strain CDC28, active compounds read low
[6] = S. cerevisiae deletion strains, locus YDL017W, strain CDC7, active compounds read low
[7] = S. cerevisiae deletion strains, locus YDL028C, strain MPS1, active compounds read low
[8] = S. cerevisiae deletion strains, locus YDL101C, strain DUN1, active compounds read low
[9] = S. cerevisiae deletion strains, locus YDL108W, strain KIN28, active compounds read low
[10] = S. cerevisiae deletion strains, locus YDL132W, strain cdc53, active compounds read low
[11] = S. cerevisiae deletion strains, locus YDL214C, strain PRR2, active compounds read low
[12] = S. cerevisiae deletion strains, locus YDR052C, strain DBF4, active compounds read low
[13] = S. cerevisiae deletion strains, locus YDR054C, strain cdc34, active compounds read low
[14] = S. cerevisiae deletion strains, locus YDR226W, strain ADK1, active compounds read low
[15] = S. cerevisiae deletion strains, locus YDR477W, strain SNF1, active compounds read low
[16] = S. cerevisiae deletion strains, locus YER123W, strain YCK3, active compounds read low
[17] = S. cerevisiae deletion strains, locus YER133W, strain GLC7, active compounds read low
[18] = S. cerevisiae deletion strains, locus YFL009W, strain cdc4, active compounds read low
[19] = S. cerevisiae deletion strains, locus YFL029C, strain CAK1, active compounds read low
[20] = S. cerevisiae deletion strains, locus YFR003C, strain YPI1, active compounds read low
[21] = S. cerevisiae deletion strains, locus YFR019W, strain FAB1, active compounds read low
[22] = S. cerevisiae deletion strains, locus YFR028C, strain CDC14, active compounds read low
[23] = S. cerevisiae deletion strains, locus YGR040W, strain KSS1, active compounds read low
[24] = S. cerevisiae deletion strains, locus YGR052W, strain FMP48, active compounds read low
[25] = S. cerevisiae deletion strains, locus YGR092W, strain DBF2, active compounds read low
[26] = S. cerevisiae deletion strains, locus YHR030C, strain SLT2, active compounds read low
[27] = S. cerevisiae deletion strains, locus YHR079C, strain IRE1, active compounds read low
[28] = S. cerevisiae deletion strains, locus YHR082C, strain KSP1, active compounds read low
[29] = S. cerevisiae deletion strains, locus YHR205W, strain SCH9, active compounds read low
[30] = S. cerevisiae deletion strains, locus YIL147C, strain SLN1, active compounds read low
[31] = S. cerevisiae deletion strains, locus YJL095W, strain BCK1, active compounds read low
[32] = S. cerevisiae deletion strains, locus YJL128C, strain PBS2, active compounds read low
[33] = S. cerevisiae deletion strains, locus YJL157C, strain FAR1, active compounds read low
[34] = S. cerevisiae deletion strains, locus YJR016C, strain ILV3, active compounds read low
[35] = S. cerevisiae deletion strains, locus YJR066W, strain TOR1 (second series), active compounds read low
[36] = S. cerevisiae deletion strains, locus YJR066W, strain TOR1, active compounds read low
[37] = S. cerevisiae deletion strains, locus YKL048C, strain ELM1, active compounds read low
[38] = S. cerevisiae deletion strains, locus YKL067W, strain YNK1, active compounds read low
[39] = S. cerevisiae deletion strains, locus YKL101W, strain HSL1, active compounds read low
[40] = S. cerevisiae deletion strains, locus YKL193C, strain SDS22, active compounds read low
[41] = S. cerevisiae deletion strains, locus YKL203C, strain TOR2, active compounds read low
[42] = S. cerevisiae deletion strains, locus YLR113W, strain HOG1, active compounds read low
[43] = S. cerevisiae deletion strains, locus YLR133W, strain CKI1, active compounds read low
[44] = S. cerevisiae deletion strains, locus YLR403W, strain SFP1, active compounds read low
[45] = S. cerevisiae deletion strains, locus YML070W, strain DAK1, active compounds read low
[46] = S. cerevisiae deletion strains, locus YMR001C, strain CDC5, active compounds read low
[47] = S. cerevisiae deletion strains, locus YMR205C, strain PFK2 (second series), active compounds read low
[48] = S. cerevisiae deletion strains, locus YMR277W, strain FCP1, active compounds read low
[49] = S. cerevisiae deletion strains, locus YNL006W, strain LST8, active compounds read low
[50] = S. cerevisiae deletion strains, locus YNL020C, strain ARK1, active compounds read low
[51] = S. cerevisiae deletion strains, locus YNL161W, strain CBK1, active compounds read low
[52] = S. cerevisiae deletion strains, locus YNL183C, strain NPR1, active compounds read low
[53] = S. cerevisiae deletion strains, locus YNL207W, strain RIO2, active compounds read low
[54] = S. cerevisiae deletion strains, locus YNL222W, strain SSU72, active compounds read low
[55] = S. cerevisiae deletion strains, locus YNL307C, strain MCK1 (second series), active compounds read low
[56] = S. cerevisiae deletion strains, locus YOL078W, strain AVO1, active compounds read low
[57] = S. cerevisiae deletion strains, locus YOL136C, strain PFK27, active compounds read low
[58] = S. cerevisiae deletion strains, locus YOR061W, strain CKA2, active compounds read low
[59] = S. cerevisiae deletion strains, locus YOR119C, strain RIO1, active compounds read low
[60] = S. cerevisiae deletion strains, locus YOR231W, strain MKK1, active compounds read low
[61] = S. cerevisiae deletion strains, locus YOR329C, strain SCD5, active compounds read low
[62] = S. cerevisiae deletion strains, locus YPL031C, strain PHO85, active compounds read low
[63] = S. cerevisiae deletion strains, locus YPL153C, strain RAD53, active compounds read low
[64] = S. cerevisiae deletion strains, locus YPL204W, strain HRR25, active compounds read low
[65] = S. cerevisiae deletion strains, locus YPL209C, strain IPL1, active compounds read low
[66] = S. cerevisiae deletion strains, locus YPL256C, strain CLN2, active compounds read low
[67] = S. cerevisiae deletion strains, locus YPR025C, strain CCL1, active compounds read low
[68] = S. cerevisiae deletion strains, locus YPR106W, strain ISR1, active compounds read low
[69] = S. cerevisiae deletion strains, locus YPR111W, strain DBF20, active compounds read low
[70] = S. cerevisiae deletion strains, strain NNK1, active compounds read low
[71] = S. cerevisiae deletion strains, strain TSCII, active compounds read low
[72] = S. cerevisiae deletion strains, locus YAL013W, strain DEP1, active compounds read low
[73] = S. cerevisiae deletion strains, locus YBR229C, strain ROT2, active compounds read low
[74] = S. cerevisiae deletion strains, locus YDL134C, strain PPH21, active compounds read low
[75] = S. cerevisiae deletion strains, locus YDR150W, strain NUM1, active compounds read low
[76] = S. cerevisiae deletion strains, locus YEL061C, strain CIN8, active compounds read low
[77] = S. cerevisiae deletion strains, locus YGR078C, strain PAC10, active compounds read low
[78] = S. cerevisiae deletion strains, locus YGR229C, strain SMI1, active compounds read low
[79] = S. cerevisiae deletion strains, locus YHR087W, strain rtc3, active compounds read low
[80] = S. cerevisiae deletion strains, locus YJR043C, strain POL32, active compounds read low
[81] = S. cerevisiae deletion strains, locus YJR075W, strain HOC1, active compounds read low
[82] = S. cerevisiae deletion strains, locus YKL190W, strain CNB1, active compounds read low
[83] = S. cerevisiae deletion strains, locus YLR039C, strain RIC1, active compounds read low
[84] = S. cerevisiae deletion strains, locus YLR058C, strain SHM2 (second series), active compounds read low
[85] = S. cerevisiae deletion strains, locus YLR085C, strain ARP6, active compounds read low
[86] = S. cerevisiae deletion strains, locus YLR262C, strain YPT6, active compounds read low
[87] = S. cerevisiae deletion strains, locus YML094W, strain GIM5, active compounds read low
[88] = S. cerevisiae deletion strains, locus YMR219W, strain ESC1, active compounds read low
[89] = S. cerevisiae deletion strains, locus YMR263W, strain SAP30, active compounds read low
[90] = S. cerevisiae deletion strains, locus YNL128W, strain TEP1, active compounds read low
[91] = S. cerevisiae deletion strains, locus YNL153C, strain GIM3, active compounds read low
[92] = S. cerevisiae deletion strains, locus YNL298W, strain CLA4 (second series), active compounds read low
[93] = S. cerevisiae deletion strains, locus YNL322C, strain KRE1, active compounds read low
[94] = S. cerevisiae deletion strains, locus YNR030W, strain Alg12, active compounds read low
[95] = S. cerevisiae deletion strains, locus YPL055C, strain LGE1, active compounds read low
[96] = S. cerevisiae deletion strains, locus YPL241C, strain CIN2, active compounds read low
[97] = S. cerevisiae deletion strains, locus YPR135W, strain CTF4, active compounds read low
[98] = S. cerevisiae strains, strain wild type, active compounds read low

Measured: normalized growth

O=C(O/N=C1/CCCc2[nH]c3ccccc3c21)C1CCCCC1
inactive: [1] 0.972 | [2] 0.959 | [3] 0.964 | [4] 0.947 | [5] 0.962 | [6] 0.955 | [7] 0.962 | [8] 0.973 | [9] 0.931 | [10] 0.97 | [11] 0.881 | [12] 0.971 | [13] 0.951 | [14] 0.962 | [15] 0.905 | [16] 0.821 | [17] 0.888 | [18] 0.973 | [19] 0.966 | [20] 0.961 | [21] 0.918 | [22] 0.975 | [23] 0.856 | [24] 0.914 | [25] 0.845 | [26] 0.971 | [27] 0.963 | [28] 0.899 | [29] 0.873 | [30] 0.962 | [31] 0.942 | [32] 0.935 | [33] 0.884 | [34] 0.951 | [35] 0.902 | [36] 0.895 | [37] 0.925 | [38] 0.909 | [39] 0.878 | [40] 0.97 | [41] 0.931 | [42] 0.966 | [43] 0.9 | [44] 0.903 | [45] 0.846 | [46] 0.966 | [47] 0.895 | [48] 0.956 | [49] 0.992 | [50] 0.872 | [51] 0.963 | [52] 0.896 | [53] 0.959 | [54] 0.967 | [55] 0.911 | [56] 0.963 | [57] 0.857 | [58] 0.845 | [59] 0.948 | [60] 0.951 | [61] 0.972 | [62] 0.894 | [63] 0.887 | [64] 0.908 | [65] 0.965 | [66] 0.933 | [67] 0.961 | [68] 0.962 | [69] 0.969 | [70] 0.967 | [71] 0.967

O=C(O/N=C1/CCCc2[nH]c3ccccc3c21)c1ccc(Cl)cc1Cl
inactive: [1] 0.982 | [2] 0.984 | [3] 0.974 | [4] 0.975 | [5] 0.98 | [73] 0.97 | S. cerevisiae deletion strains, locus YCL061C, strain MRC1, active compounds read low 0.923 | [6] 0.974 | [7] 0.972 | [8] 0.989 and 1 | [9] 0.972 | [10] 0.976 | [74] 0.968 | [11] 0.917 | [12] 0.985 | [13] 0.984 | [75] 0.943 | [14] 0.96 | [15] 0.91 | [76] 0.917 | [16] 0.917 | [17] 0.91 | [18] 0.971 | [19] 0.98 | [20] 0.973 | [21] 0.95 | [22] 0.977 | [23] 0.908 | [24] 0.897 | [77] 0.962 | [25] 0.982 | [78] 0.993 | [27] 0.988 | [28] 0.943 | [79] 0.982 | [29] 0.961 | [30] 0.976 | [31] 0.935 | [32] 0.921 | [33] 0.906 | [34] 0.964 | [80] 0.941 | [35] 0.876 | [36] 0.987 | [81] 0.895 | [37] 0.963 | [38] 0.946 | [39] 0.935 | [40] 0.969 | [41] 0.958 | [84] 0.971 | [43] 0.926 | [44] 0.931 | [45] 0.914 | [46] 0.977 | [47] 0.935 | [88] 1.01 | [48] 0.969 | [49] 0.983 | [50] 0.921 | [90] 0.972 | [91] 0.971 | [51] 0.971 | [52] 1 | [53] 0.976 | [54] 0.97 | [55] 0.937 | [93] 0.993 | [56] 0.971 | [57] 0.917 | [58] 0.935 | [59] 0.97 | [60] 0.939 | [61] 0.972 | [62] 0.9 | [63] 0.918 | [64] 0.912 | [65] 0.977 | [66] 0.882 | [67] 0.979 | [68] 0.979 | [69] 0.972 | [97] 0.681 | [70] 0.975 | [71] 0.972
active: [72] 0.906 | [26] 0.426 and 0.762 | [82] 0.807 | [83] 0.708 | [85] 0.55 | [42] 0.806 | [86] 0.776 | [87] 0.822 | [89] 0.893 | S. cerevisiae deletion strains, locus YMR307W, strain GAS1, active compounds read low 0.461 | [92] 0.796 | [94] 0.754 | [95] 0.733 | [96] 0.843 | [98] 0.874

Cn1c2c(c3ccccc31)/C(=N\OC(=O)c1ccc(Cl)cc1Cl)CCC2
inactive: [72] 1.01 | [73] 1.03 | [8] 1.02 | [74] 1.02 | [75] 1.04 | [76] 0.957 | [77] 1.03 | [78] 1.02 | [26] 1.07 | [79] 0.986 | S. cerevisiae deletion strains, locus YJL187C, strain SWE1, active compounds read low 1.01 | [80] 1.02 | [81] 1.01 | [82] 1.01 | [83] 1.01 | [84] 1.02 | [85] 0.977 | [86] 1.15 | [87] 1 | [88] 1 | [89] 0.986 | [90] 1.01 | [91] 1.04 | [92] 1.01 | [93] 1.01 | [94] 1.03 | [95] 0.982 | [96] 0.98 | [97] 1.11 | [98] 1.02
